High-throughput results from PubChem.
FMDV inh: antivirals against foot and mouth disease virus | AID 1159524 | actives 1.2% (n = 410,000) | FMDV antiviral cell-based qHTS | Potency, µM (titrated, usually from 57.9 µM), inactives show at the highest dose activity change, negative = inhibition, usual class: inhibitors; calls by dose curve; tested in HEK293T cells; further: read-out not given here; nearly all actives have a fitted effect of over 45% in size
Sm TGR inh: blocks Schistosoma mansoni thioredoxin glutathione reductase; Q962Y6; purified TGR, DTNB reduction, TNB absorbance 405 nm; Potency, µM (series often up to 114 µM), without a hit: at the top dose activity change, negative = inhibition, usual class: inhibitors; actives 3% (n = 360,000); further: nearly all actives have a fitted effect of over 60% in size
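First, TGR (20 nM dispensed) and NADPH were mixed with compound. Second, a 15 min room-temperature incubation followed. Third, further NADPH and then DTNB were added to start the reaction. Finally, TNB absorbance was monitored kinetically.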
RE007 growth inh: less growth of the S. pombe RE007 Vpr strain. S. pombe RE007 Vpr strain, BacTiter-Glo ATP luminescence, 24 h. Potency, µM (top dose mostly 92.2 µM), for inactives: top-dose activity change, negative = less growth, most hits filed as inhibitors. actives 0.21% (n = 360,000); active means well fitted falling curve with a large enough effect; inconclusive means small, poorly fitted or top-dose-only effect; inactive means no such curve, though single readings can be large or run the other way; further: nearly all actives have a fitted effect of over 50% in size
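Fission yeast RE007 carrying one integrated HIV-1 vpr copy, seeded at OD 0.01 in PMG+AL medium with 23 nL pinned compound. Grown 24 h at 30 degrees; viability read by BacTiter-Glo luminescence after 5 min.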
Marburg entry inh: inhibitors of Marburg virus binding or cell entry | Marburg virus pseudotyped entry inhibition, cell reporter | Potency, µM (highest dose often 37.8 µM), inactives show at the top dose activity change, negative = inhibition, actives largely listed as inhibitors | actives 1.8% (n = 300,000) | AID 540276; calls by dose curve; tested in HEK293 cells
HCV inh: HCV inhibition. Huh7.5.1 HCVcc-Cre infection, luciferase reporter, 44 h. Potency, µM (doses to about 41.8 µM), without a hit: top-dose activity change, negative = inhibition, hits mostly inhibitors. actives 3.4% (n = 340,000). AID 651820
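Luciferase read-out (15 sec integration) after a 15 min room-temperature substrate step quantifies HCVcc-Cre infection. Cells, 1,000 per well, had compound added 4 h post-plating, then virus at ~0.5 moi, and were cultured 44 h.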
Lassa entry inh: blocks Lassa virus binding to or entry into cells; Potency, µM (highest dose often 37.9 µM), inactives show at the highest dose activity change, negative = inhibition, most hits filed as inhibitors; actives 1.2% (n = 300,000); Lassa virus pseudotype entry inhibition, cell reporter; AID 540256; calls by dose curve; tested in HEK293 cells; further: nearly all actives have a fitted effect of over 50% in size
An asterisk follows results filed as active; ? = inconclusive; · = not tested or not shown; [ ] = remark or other dose. The list is not random: actives were taken first. Their share in the collection is about 7.2%. Unless noted, the call rests on the fitted dose curve; in most records, active means well fitted curve in the direction sought with a large enough effect; inconclusive means small, poorly fitted or top-dose-only effect, or another doubt; inactive means no such curve, though single readings can be large; an effect the other way counts as inactive or inconclusive. On the % scale 0 is the no-effect control and ±100 the full control effect; potency means the concentration at half of the fitted maximal effect.

SMILES	FMDV inh	Sm TGR inh	RE007 growth inh	Marburg entry inh	HCV inh	Lassa entry inh
O=S(=O)(c1ccc(F)cc1)c1nc(-c2ccc(F)cc2)oc1NCCN1CCOCC1	-19%	-35%	-27%	?	2%	?
CCc1ccc(CN2CCc3nc(Nc4ccccc4)ncc3C2)cc1	-20%	-1%	·	·	·	28%[46.1 µM]
CCSc1nc(-c2ccccc2)nc2c1Cc1c(CO)cnc(C)c1O2	-13%	-7%	·	·	·	-2%[46.1 µM]
O=S(=O)(c1ccccc1)c1cc(O)ccc1O	34%	28µM*	-1%	-3%[46.1 µM]	2%	10%
Cc1ccc(N(C)S(=O)(=O)c2cccc(C(=O)OCC(=O)N3CCCC(C)C3)c2)cc1 (configuration not stated)	?	15%	-3%	-1%	?	-22%
O=C(CSc1cn(CC(=O)N2CCOCC2)c2ccccc12)Nc1ccccc1F	7%	1%	·	·	·	18%[46.1 µM]
COc1cccc(CNC(=O)c2cnc3sc(N4CCCC4)nn3c2=O)c1OC	-8%	1%	·	·	·	13%[46.1 µM]
CC(=O)Nc1nc(-c2ccc3c(c2)CC(C)N3C(=O)C2CC2)c(C)s1 (configuration not stated)	0%	-23%	42%	-16%[46.1 µM]	?	6%
Oc1cccc(NC(=S)Nc2cccnc2)c1	3%	50µM*	-11%	-5%	5%	-3%
O=C(OCC(=O)N1CCCc2ccccc21)c1cnc(Cl)c(Cl)c1	-6%	0%	-1%	-7%	5µM*	·
CC(C)NC(=O)c1ccc2c(=O)n(CC3CCCO3)c(=S)[nH]c2c1 (configuration not stated)	-27%	1%	0%	-4%[46.1 µM]	-11%	8%
O=C(Nc1nc2ccc(Cl)cc2s1)C1CC1	27%	·	-12%	·	8.9µM*	·
N#Cc1c(N)nc2c3c(sc(=N)c2c1N)NC(=O)CC3c1ccccc1 (configuration not stated)	-4%	6%	21%	?	-13%	4%
CCOC(=O)c1[nH]c(C)c(/C(O)=C2\C(=O)C(=O)N(CCN(C)C)C2c2ccco2)c1C (configuration not stated)	-9%	56µM*	-3%	1%	9%	12%
Cc1ccccc1-c1nc(SCc2cccnc2)c2c(=O)n(C)c(=O)n(C)c2n1	-3%	45µM*	?	0%[46.1 µM]	?	·
Cc1nc(N2CCN(c3ccccn3)CC2)c2c(C)c(C(=O)Nc3c(F)cc(F)cc3Br)sc2n1	-14%	-4%	-7%	·	13µM*	·
Cc1ccc(C)c(N2CCN(C(=O)C3CCN(c4nc(C)cc(C)n4)CC3)CC2)c1	18µM*	-3%	1%	?	?	-10%
CC(=O)Nc1ccc(C)cc1-c1nc2ccccc2n(CC(=O)c2ccc(Cl)cc2)c1=O	-22%	20%	·	9%[46.1 µM]	·	?
COc1ccc(NC(=O)c2oc3ccc(S(=O)(=O)N4CCC5(CC4)OCCO5)cc3c2C)cc1Cl	?	0%	·	·	·	?
O=C1/C(=C/c2ccncc2)SC(=S)N1Nc1ccccc1	20µM*	3.2µM*	26%	?	10%	-11%
O=S(Cc1ccc(Br)cc1)Cc1nnc(SCc2ccc(Cl)cc2)n1-c1ccccc1 (configuration not stated)	0%	0%	-1%	?	6.3µM*	13µM*
CN(C)CCC(=O)N1c2ccccc2Sc2ccc(C(F)(F)F)cc21	-16%	?	-11%	·	?	·
CCc1ccc(/C=C2/SC(=S)NC2=O)cc1	·	·	·	?	·	0%
O=C(C1=NN[C@@H]2C(=O)N(c3cccc(F)c3)C(=O)[C@H]12)c1cnccn1	7%	3.2µM*	2%	-2%[14.2 µM]	12%	22%
CCc1cccc2c1NC(=O)C21N2CCCC2C(C(=O)c2ccc3ccccc3c2)C12C(=O)Nc1ccccc12 (configuration not stated)	-21%	1%	-1%	10µM*	?	?
SMILES	FMDV inh	Sm TGR inh	RE007 growth inh	Marburg entry inh	HCV inh	Lassa entry inh
Cn1cc(S(=O)(=O)N2CCCCCC2)cc1C(=O)NCc1ccc(F)cc1	-11%	-2%	·	·	·	11%[46.1 µM]
O=C(CN1CCC(C(=O)c2ccc(F)cc2)CC1)NCc1ccccc1F	?	14%	?	?	11µM*	?
CCN(CC)c1ccc(NC(=O)COCc2cc(-c3ccc4c(c3)OCO4)on2)c(C)c1	-17%	3%	·	·	·	-11%[46.1 µM]
NC(=S)N/N=C\c1c2ccccc2cc2ccccc12	0%	-16%	-5%	?	13µM*	13%
O=C(Oc1ccccc1)c1cccc2cccnc12	·	-10%	35µM*	5%	?	-2%
Cc1nn(-c2ccccc2)c2sc(C(=O)O)cc12	17%	1%	-10%	18%[46.1 µM]	12%	-4%
O=C(Nc1ccccn1)c1onc2c1CCCC2	14µM*	-3%	10µM*	?	15%	7.3µM*
O=C(/C=C/NNC(=O)c1ccccc1)c1ccc(Br)cc1	7%	1%	-4%	?	2.2µM*	?
Cc1nc(NCc2ccco2)c2c(C)c(C)sc2n1	?	-11%	-12%	?	10µM*	8%
O=S(=O)(c1ccc(-c2cnc(C3CC3)o2)cc1)N1CCN(c2ccc(F)cc2)CC1	0%	6%	·	·	·	7.9µM*
COc1ccccc1NC(=O)CSc1ccc(-c2ccco2)nn1	-2%	20µM*	-1%	-17%	-4%	2%
Brc1cc(Br)c2nc3c(cc2c1)CCC3	4%	11%	-22%	·	10µM*	·
Fc1ccc(CNC(=S)Nc2ccc(Cl)cc2Cl)cc1	22%	-27%	5%	-7%	10%	?
COc1ccc(OC)c(NC(=O)CSc2nnc3ccc4ccccc4n23)c1	-15%	0%	·	?	·	-2%[46.1 µM]
CCOC(=O)c1ccc(N2C(=O)c3n[nH]c(-c4cccs4)c3C2c2cccc(OC)c2)cc1 (configuration not stated)	?	1%	·	10µM*	·	?
O=C(OCc1cc(=O)n2nc(C3CC3)sc2n1)c1ccc(NC(=O)c2ccccc2F)cc1	-27%	3%	·	·	·	-2%[46.1 µM]
CCOc1cc(C2c3c(n[nH]c3C)C(=O)N2c2ccc(C)cc2)ccc1O (configuration not stated)	23%	18µM*	8%	12%	?	-27%
O=C(COc1ccccc1)NCC(=O)N/N=C/c1cc(Br)ccc1OCc1ccccc1	0%	4%	0%	8.9µM*	?	?
